Measured values published in PubChem BioAssay AID1159580 (chemical genetic matrix, 2015).
Where “and” joins values, the source holds several entries; their conditions need not be identical. Equal values may be shown once. In all, about 5,500 compounds went through this assay and about 2,000 (36%) were called active. Inconclusive results (about 18%) are left out. Cut-off read from the data, not from the text of the source: active = normalized growth mostly below about 0.91 (no sharp cut-off); inconclusive = no clear call, values can overlap the other calls; inactive = mostly above about 0.92. The list shows a part of the results.

Test: chemical genetic growth profiling, strain panel (AID 1159580);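 note: tested at 20 µM; growth read once vehicle control cultures reached saturation at 30 °C; 1 = growth at the plate median or of vehicle wells; lower values mean less growth of the strain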
Conditions: S. cerevisiae deletion strains, growth OD

Measured: normalized growth

CC1Cc2ccccc2N1NC(=O)c1ccc(Cl)c(S(N)(=O)=O)c1 (centres undefined)
inactive: locus YAL013W, strain DEP1, active compounds read low 1.01 | locus YAL021C, strain ccr4, active compounds read low 1 | locus YAL026C, strain drs2, active compounds read low 1 | locus YAL030W, strain snc1, active compounds read low 0.998 | locus YBL061C, strain skt5, active compounds read low 0.999 | locus YBR009C, strain hhf1, active compounds read low 0.996 | locus YBR021W, strain FUR4, active compounds read low 1.01 | locus YBR023C, strain chs3, active compounds read low 1 | locus YBR171W, strain sec66, active compounds read low 0.997 | locus YBR229C, strain ROT2, active compounds read low 1.01 | locus YBR231C, strain swc5, active compounds read low 0.978 | locus YBR279W, strain paf1, active compounds read low 1 | locus YCL011C, strain gbp2, active compounds read low 1.01 | locus YCL016C, strain dcc1, active compounds read low 0.996 | locus YCL029C, strain bik1, active compounds read low 1.01 | locus YCL061C, strain MRC1, active compounds read low 1.01 | locus YCL069W, strain vba3, active compounds read low 0.991 | locus YCR088W, strain abp1, active compounds read low 1.01 | locus YDL005C, strain med2, active compounds read low 0.999 | locus YDL035C, strain GPR1, active compounds read low 1.02 | locus YDL040C, strain nat1, active compounds read low 0.997 | locus YDL074C, strain BRE1, active compounds read low 1.02 | locus YDL101C, strain DUN1, active compounds read low 1.01 | locus YDL134C, strain PPH21, active compounds read low 1.03 | locus YDL185W, strain tfp1, active compounds read low 0.989 | locus YDL192W, strain arf1, active compounds read low 0.999 | locus YDR001C, strain nth1, active compounds read low 1 | locus YDR069C, strain doa4, active compounds read low 1 | locus YDR101C, strain arx1, active compounds read low 1.02 | locus YDR137W, strain rgp1, active compounds read low 1.01 | locus YDR159W, strain sac3, active compounds read low 0.992 | locus YDR162C, strain NBP2, active compounds read low 1.01 | locus YDR195W, strain ref2 0.979 | locus YDR297W, strain sur2, active compounds read low 0.998 | locus YDR318W, strain mcm21, active compounds read low 0.991 | locus YDR334W, strain swr1, active compounds read low 1.01 | locus YDR335W, strain msn5, active compounds read low 1 | locus YDR388W, active compounds read low 1 | locus YDR392W, strain spt3, active compounds read low 0.973 | locus YDR502C, strain sam2, active compounds read low 1 | locus YEL003W, strain gim4, active compounds read low 1 | locus YEL037C, strain rad23, active compounds read low 1 | locus YEL061C, strain CIN8 (second series), active compounds read low 0.999 | locus YEL061C, strain CIN8, active compounds read low 1.01 | locus YER015W, strain faa2, active compounds read low 1.01 | locus YER016W, strain bim1, active compounds read low 0.995 | locus YER110C, active compounds read low 0.996 | locus YER111C, strain swi4, active compounds read low 1 | locus YER155C, strain BEM2 (second series), active compounds read low 1.01 | locus YER155C, strain BEM2, active compounds read low 1.01 | locus YER167W, strain BCK2, active compounds read low 1.01 | locus YFR010W, strain ubp6, active compounds read low 1 | locus YGL078C, strain dbp3, active compounds read low 1 | locus YGL086W, strain mad1, active compounds read low 1.01 | locus YGL167C, strain pmr1, active compounds read low 1 | locus YGL173C, strain kem1, active compounds read low 1.01 | locus YGL227W, strain vid30, active compounds read low 0.999 | locus YGL240W, strain doc1, active compounds read low 0.996 | locus YGL248W, strain PDE1, active compounds read low 1.01 | locus YGL253W, strain hxk2, active compounds read low 0.993 | locus YGR078C, strain PAC10, active compounds read low 1.01 | locus YGR135W, strain pre9, active compounds read low 0.972 | locus YGR229C, strain SMI1, active compounds read low 1.02 | locus YGR252W, strain gcn5, active compounds read low 0.938 | locus YHR013C, strain ard1, active compounds read low 1.02 | locus YHR027C, strain rpn1, active compounds read low 1.01 | locus YHR030C, strain SLT2, active compounds read low 1 and 0.987 | locus YHR079C, strain IRE1 (second series), active compounds read low 0.994 | locus YHR079C, strain IRE1, active compounds read low 0.989 | locus YHR094C, strain hxt1, active compounds read low 0.993 | locus YHR129C, strain ARP1, active compounds read low 1.01 | locus YHR142W, strain chs7, active compounds read low 0.994 | locus YHR200W, strain rpn10, active compounds read low 1.01 | locus YIL066C, strain RNR3, active compounds read low 1.02 | locus YIL073C, strain SPO22, active compounds read low 0.991 | locus YIL125W, strain kgd1, active compounds read low 0.995 | locus YIR030C, strain dcg1, active compounds read low 1 | locus YJL092W, strain hpr5, active compounds read low 0.994 | locus YJL095W, strain BCK1 (second series), active compounds read low 1 | locus YJL095W, strain BCK1, active compounds read low 1.01 and 0.979 | locus YJL115W, strain asf1, active compounds read low 1 | locus YJL129C, strain trk1, active compounds read low 0.989 | locus YJL134W, strain LCB3, active compounds read low 1.01 | locus YJL154C, strain vps35, active compounds read low 1 | locus YJL164C, strain tpk1, active compounds read low 0.998 | locus YJL166W, strain qcr8, active compounds read low 0.997 | locus YJL168C, strain set2, active compounds read low 1 | locus YJL187C, strain SWE1 (second series), active compounds read low 1.01 | locus YJL187C, strain SWE1, active compounds read low 0.999
